Bioassay records as filed in PubChem BioAssay.
Hits are enriched below; roughly 1.2% of the tested compounds scored in any of these assays.
RGS4-Gao reg: modulates binding of RGS4 to human Galphao; P09471; hit rate 0.33% among 220,000; Multiplexed bead flow cytometry; actives lie on both sides; binding response (% of control), % at 10 µM; in the data active = binding response below about 49% or above about 150%; inactive = in between;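 also: fluorescent Galphao activated with aluminum fluoride binding bead-coupled RGS4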
Target sequence (P09471 whole entry, looked up): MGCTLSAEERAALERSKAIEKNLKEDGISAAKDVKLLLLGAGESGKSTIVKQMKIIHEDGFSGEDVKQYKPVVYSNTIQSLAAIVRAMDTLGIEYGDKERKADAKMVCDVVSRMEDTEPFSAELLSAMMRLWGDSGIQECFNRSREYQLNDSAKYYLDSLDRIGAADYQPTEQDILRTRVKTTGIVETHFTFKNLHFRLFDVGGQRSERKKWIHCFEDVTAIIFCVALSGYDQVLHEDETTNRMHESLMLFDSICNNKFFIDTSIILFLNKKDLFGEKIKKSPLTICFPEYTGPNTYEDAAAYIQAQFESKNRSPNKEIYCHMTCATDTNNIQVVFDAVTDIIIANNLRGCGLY
GSH bead fluor: GSH bead compound fluorescence profile; AID 1776; hit rate 0.25% among 190,000; GSH beads flow cytometry, compound fluorescence 488/530 nm; stronger effect = higher value; fluorescence (KMESF) at 10 µM; in the data active = fluorescence above about 89;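 also: glutathione beads carrying GST-tagged Bcl family fusion proteins plus one bare bead set; values are compound well signal with DMSO vehicle wells as background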
RGS16-Gao: regulators of human RGS16-Galphao interaction. bead-based flow cytometry RGS16-Galphao binding, fluorescence; actives lie on both sides. O15492+P09471. hit rate 0.38% among 220,000. binding response (% of control), % at 10 µM;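 also: Galphao activated by GDP with aluminum fluoride before binding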
Target sequence (O15492 whole entry, looked up): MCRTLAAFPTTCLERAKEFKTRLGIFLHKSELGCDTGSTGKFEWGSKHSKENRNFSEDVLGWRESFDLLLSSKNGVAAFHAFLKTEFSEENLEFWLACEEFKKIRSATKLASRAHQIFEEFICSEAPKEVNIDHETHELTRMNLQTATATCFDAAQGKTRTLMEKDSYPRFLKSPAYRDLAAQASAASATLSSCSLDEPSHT
Target sequence (P09471 whole entry, looked up): as the sequence (P09471 whole entry, looked up) above
RGS7-Gao reg: modulates binding of RGS7 to human Galphao. binding response (% of control), % at 10 µM. Multiplexed bead flow cytometry; actives lie on both sides. hit rate 0.35% among 220,000; in the data active = binding response below about 49% or above about 150%; inconclusive = no clear call, values can overlap the other calls; inactive = in between;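 also: fluorescent Galphao held in activated GDP-AlF4 state binding bead-coupled RGS7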
RGS8-Gao reg: modulates binding of RGS8 to human Galphao. multiplexed bead flow cytometry; actives lie on both sides. AID 1423. response (percent of control binding), % at 10 µM. hit rate 0.34% among 220,000. P09471; in the data active = response below about 60% or above about 140%; inactive = in between;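 also: Galphao activated as the GDP aluminium fluoride complex binding bead-coupled RGS8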
Avidin fluor: avidin bead compound fluorescence profile. Avidin beads, compound fluorescence 488/530 nm, flow cytometry; stronger effect = higher value. fluorescence (KMESF) at 10 µM. hit rate 0.38% among 220,000; in the data active = fluorescence above about 47
RGS4-Gao HTS: modulates binding between human RGS4 and Galphao; shares compounds with RGS16-Gao; multiplexed bead flow cytometry, RGS–Galpha-o binding; RGS4–Galpha-o binding response, % at 10 µM; hit rate 99% among 1,600;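 also: fluorescently labeled Galpha-o bound to GDP with aluminium fluoride binding biotinylated RGS beads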
Biotin-avidin: counter-screen: compounds disrupting biotin binding to avidin beads; shares compounds with RGS16-Gao; streptavidin beads, fluorescein-biotin binding, flow cytometry; inhibition, % at 10 µM; 1,700 tested, under 10 active; AID 1783;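 active = inhibition above 50%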;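 also: median green fluorescence of gated singlet beads compared with DMSO control wells; 0% = DMSO wells and 100% = complete loss of bead fluorescence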
RGS8-Gao single: RGS8-Galphao interaction regulation, single point confirmation | shares compounds with RGS16-Gao | bead-based flow cytometry RGS8-Galphao binding, fluorescence; actives lie on both sides | binding response (% of control), % at 10 µM | hit rate 3% among 1,700 | AID 1836; in the data active = binding response below about 72% or above about 130%; inactive = in between;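 also: Galphao activated as GDP AlF4 complex before binding bead RGS8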
RGS7-Gao single: confirmation of regulators of human RGS7-Galphao interaction; shares compounds with RGS16-Gao; bead-based flow cytometry RGS7-Galphao binding; actives lie on both sides; response (percent of control binding), % at 10 µM; hit rate 7.8% among 1,700; AID 1837; in the data active = response below about 75% or above about 130%; inactive = in between;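 also: fluorescent Galphao activated with GDP and aluminum fluoride binding bead-coupled RGS7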
RGS16-Gao conf: RGS16-Galphao interaction regulation, single point confirmation. hit rate 4% among 1,700. AID 1838. shares compounds with RGS16-Gao. response (% of control binding), % at 10 µM. bead-based flow cytometry, RGS16-Galphao binding; actives lie on both sides; in the data active = response below about 74% or above about 130%; inactive = in between;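 also: Galphao activated as the GDP aluminium fluoride complex binding bead-coupled RGS16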
RGS4-Gao single: RGS4-Galphao interaction regulation, single point confirmation. shares compounds with RGS16-Gao. RGS4-Galphao binding, multiplexed bead flow cytometry; actives lie on both sides. binding response (% of control), % at 10 µM. hit rate 4% among 1,700. AID 1840; in the data active = binding response below about 74% or above about 130%; inactive = in between
RGS19-Gao conf: RGS19-Galphao interaction regulation, single point confirmation; bead-based flow cytometry RGS19-Galphao binding; actives lie on both sides; response (percent of control binding), % at 10 µM; shares compounds with RGS16-Gao; hit rate 5% among 1,700; AID 1841; in the data active = response below about 50% or above about 160%; inactive = in between;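 also: 100% = no compound control and 0% = blank background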
* hit, by the source's call; i = inactive; ? = inconclusive; . = no result shown; [ ] = another dose, or the depositor's remark. Unless noted, no rule for the calls is given here.

SMILES | RGS4-Gao reg | GSH bead fluor | RGS16-Gao | RGS7-Gao reg | RGS8-Gao reg | Avidin fluor | Biotin-avidin | RGS8-Gao single | RGS7-Gao single | RGS16-Gao conf | RGS4-Gao single | RGS19-Gao conf | others
CCOc1ccc2nc3c(cc2c1)CN(CCCO)C(=NCCOC)S3 | -8.3* | 18 | -10* | -5.5* | 7.0* | -3 | i | 97 | 93 | 99 | 97 | 92
CC[n+]1c(/C=C/Nc2ccccc2)sc2ccccc21 | 99 | 32 | 101 | 99 | 101 | 15 | . | . | . | . | . | .
Cc1ccc(OCC(=O)NC(=S)Nc2ccc(Br)cn2)cc1C | 100 | 19 | 101 | 98 | 99 | 12 | . | . | . | . | . | .
COC(=O)CC1C(=O)NCCN1C(=O)Nc1ccc(Cl)c(Cl)c1 (stereo not drawn) | 104 | 15 | . | . | . | 23 | -1 | 102 | 99 | 99 | 102 | 87
O=C(NC(=S)Nc1ccc(N2CCCCC2)cc1)c1ccc2c(c1)OCCO2 | 107 | 6 | 204*[activator] | 107 | 125 | 14 | 0 | 102 | 98 | 100 | 97 | 101 | RGS4-Gao HTS=107*
O=C(Cc1ccc(Cl)cc1)NNC(=S)NC(=O)c1cccnc1 | 93 | 13 | 95 | 93 | 95 | 9 | . | . | . | . | . | .
Nc1n[nH]c(=S)n1/N=C1/C(=O)Nc2ccccc21 | 102 | 9 | 90 | 111 | 96 | 17 | . | . | . | . | . | .
COc1ccc(C(=O)NCc2ccc(-n3cccc3)cc2)cc1OC | 99 | 16 | 102 | ? | 102 | 8 | . | . | . | . | . | .
CC(=O)N1CCN(S(=O)(=O)c2cccc(C(=O)OCC(=O)NC(=O)c3cccn3C)c2)CC1 | 112 | 15 | 185*[activator] | 108 | 125 | 6 | -2 | 93 | 81 | 91 | 88 | 83 | RGS4-Gao HTS=112*
Nc1c(C(=O)NCC2CCCO2)sc2nc3c(c(-c4ccco4)c12)CC/C3=C\c1ccco1 (stereo not drawn) | 73 | 5 | 89 | 44* | 71 | 1 | 2 | 70* | 52* | 70* | 75 | 24* | RGS4-Gao HTS=73*
COc1ccc2c(c1)CCCC21NC(=O)N(CC(=O)NC(=O)NCc2ccccc2)C1=O (stereo not drawn) | 103 | 11 | 102 | 107 | 101 | 4 | . | . | . | . | . | .
Fc1ccccc1N1CC(c2ccccc2)C(c2cccs2)=N1 (stereo not drawn) | 21* | 34 | -9 | 15* | 9.2* | -1 | 0 | 98 | 96 | 93 | 96 | 70
CN(CCC#N)CC(=O)Nc1ccc(S(N)(=O)=O)cc1 | 98 | 14 | 98 | ? | 99 | 11 | . | . | . | . | . | .
O=C(Nc1cccc(Cl)c1)NC1(C(=O)NCc2cccs2)CCCCC1 | 115 | 25 | 97 | 232*[activator] | 92 | 138* | -1 | 99 | 98 | 101 | 100 | 94 | RGS4-Gao HTS=115*
Cc1cccc2cc(C#N)c(NCCCNS(=O)(=O)c3ccc(Cl)cc3)nc12 | 98 | . | 90 | ? | 93 | 8 | . | . | . | . | . | .
O=C(Nc1ccccc1Br)C1CCN(C(=O)Cc2ccccc2)CC1 | 97 | 17 | 21* | 97 | 90 | 6 | 1 | 106 | 105 | 109 | 103 | 110 | RGS4-Gao HTS=97*
O=C(COC(=O)c1ccc2c(c1)OCO2)NCc1ccc2c(c1)OCO2 | 124 | 14 | 126 | 113 | 103 | 7 | . | . | . | . | . | .
CCOC(=O)c1cccc(NC(=O)CSc2nc3ccccc3c(=O)n2CCOC)c1 | 23* | 24 | -10 | 13* | 9.5* | 0 | 2 | 109 | 111 | 108 | 109 | 97
Fc1cc(F)cc(NC(=S)Nc2ccccc2N2CCOCC2)c1 | 103 | 21 | 97 | 100 | 99 | 6 | . | . | . | . | . | .
Clc1ccccc1Cn1nnc2c(NCCN3CCOCC3)ncnc21 | 114 | 26 | 234 | 117 | 141*[activator] | 16 | 1 | 103 | 105 | 102 | 103 | 91 | RGS4-Gao HTS=114*
CCC(C)(C)C1CCC(=NNC(=O)c2ccoc2C)CC1 (stereo not drawn) | 100 | 16 | 101 | 101 | 100 | 38 | . | . | . | . | . | .
Cc1c(NC(=O)CSc2nnc(COc3ccccc3)n2-c2ccccc2)c(=O)n(-c2ccccc2)n1C | 114 | 13 | 104 | 171*[activator] | 101 | 141* | . | . | . | . | . | . | RGS4-Gao HTS=114*
CCC(=O)c1ccc(OCC(=O)N2CCc3cc(OC)c(OC)cc3C2)cc1 | -33* | 28 | -36* | -12* | 9.6* | -3 | -2 | 102 | 96 | 97 | 100 | 128
CN(CC(=O)N1CCN(c2cccc(Cl)c2)CC1)S(=O)(=O)c1cccs1 | 177*[activator] | 32 | 178*[activator] | 144 | 131 | . | -2 | 101 | 97 | 100 | 99 | 99
Cc1nc2ccccc2n1CCCOc1ccccc1 | 102 | 29 | 108 | 102 | 103 | 5 | . | . | . | . | . | .
COc1cccc(Nc2nnc(SCN3C(=O)c4ccccc4C3=O)s2)c1 | 122 | 13 | 551 | 130 | 153*[activator] | 12 | 1 | 103 | 101 | 100 | 102 | 106 | RGS4-Gao HTS=122*
COCCn1c(SCC(=O)Nc2nnc(C)s2)nnc1-c1ccncc1 | . | 17 | . | . | . | . | 0 | 96 | 101 | 96 | 104 | 105
N#Cc1c(-c2ccccc2)nc(SCC(=O)N(c2ccccc2)c2ccccc2)[nH]c1=O | 77 | 20 | 6 | 51 | 50* | 3 | 1 | 105 | 101 | 104 | 100 | 108 | RGS4-Gao HTS=77*
Cc1sc2nc(CN3CCOCC3)nc(N3CCOCC3)c2c1C | 116 | 73 | 413 | 117 | 143*[activator] | 4 | 0 | 104 | 105 | 103 | 103 | 102 | RGS4-Gao HTS=116*
CCOC(=O)c1ccc(NC(=O)CSc2nnc(Cn3c(=O)sc4ccccc43)n2C)cc1 | 109 | 26 | 101 | 173*[activator] | 94 | 89* | -2 | 99 | 101 | 101 | 99 | 88 | RGS4-Gao HTS=109*
